Reference: PubChem BioAssay (NCATS)
Records with an inconclusive call do not appear. Entries that show only a call come without a potency. The source made the active and inactive calls. Calls follow the shape of the dose curve; as a rule, active = well fitted inhibition curve with a large enough effect; inconclusive = small, poorly fitted or top-dose-only effect; inactive = flat fitted curve, though single readings scatter.
Potency is read from the fitted curve at half-maximal effect.

Assay: BET inhibitor-based combinations targeting novel dependencies in MECOM-rearranged (r) AML: AML-191 cell line (AID 2202236; also: nearly all actives have a fitted effect of over 35% in size)
Conditions: AML-191 viability, CellTiter-Glo luminescence, 48 h; series mostly up to 46 µM
Outline: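 Cells were plated at 500 per well and exposed to an 11-point dose series of each drug for 48 hr. Viability was measured by CellTiter-Glo luminescence, normalized to DMSO and empty-well controls, and summarized as AUC and per-cell-line Z-AUC.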
For O=C1c2ccccc2-[n+]2ccc3c([nH]c4ccccc43)c21, the Potency was 1.66 µM (active).
In the case of CCOCC(O)COc1ccc(NC(=O)CC[S+](C)C)cc1 (stereo unspecified), the Potency is reported as “inactive”.
For C[C@H](NC(=O)c1sccc1OCc1ccc(Cl)cc1)c1ccccc1, the Potency was “inactive”.
With CC(C)C[C@@H](N)[C@H](O)C(=O)N[C@H](C(=O)N[C@H](C(=O)N[C@@H](CC(=O)O)C(=O)O)C(C)C)C(C)C the Potency was “inactive”.
With Nc1nc2[nH]cc(CCc3ccc(C(=O)N[C@@H](CCC(=O)O)C(=O)O)cc3)c2c(=O)[nH]1 the Potency was 0.525 µM (active).
For CCC(=O)O[C@]1(C(=O)SCF)[C@H](C)C[C@H]2[C@@H]3C[C@H](F)C4=CC(=O)C=C[C@]4(C)[C@@]3(F)[C@@H](O)C[C@@]21C, the Potency was “inactive”.
In the case of CO[C@@H]1[C@@H](OC(N)=O)[C@@H](O)[C@H](Oc2ccc3c(O)c(NC(=O)c4ccc(O)c(CC=C(C)C)c4)c(=O)oc3c2C)OC1(C)C, the Potency is reported as “inactive”.
With Cc1[nH]nc2ccc(-c3cncc(OC[C@@H](N)Cc4ccccc4)c3)cc12 the Potency was 0.833 µM (active).
With NC1=N[C@H]2[C@H](CS[C@H]2CCCCC(=O)O)N1 the Potency was “inactive”.
In the case of Cc1ccsc1C(=CCCN1CCC[C@@H](C(=O)O)C1)c1sccc1C, the Potency is reported as “inactive”.
With OC1CCC(Nc2ncc3nc(Nc4c(F)cc(F)cc4F)n([C@@H]4CCOC4)c3n2)CC1 (stereo partly specified) the Potency was 16.6 µM (active).
With CCOC(=O)[C@@H](N)CCC(=O)N[C@@H](CSCc1ccccc1)C(=O)N[C@@H](C(=O)OCC)c1ccccc1 the Potency was 16.6 µM (active).
With Cc1c(C)c2c(c(C)c1O)CCC(C)(COc1ccc(CC3SC(=O)NC3=O)cc1)O2 (stereo unspecified) the Potency was “inactive”.
For C[C@H](NC(=O)Cc1cc(F)cc(F)c1)C(=O)N[C@H](C(=O)OC(C)(C)C)c1ccccc1, the Potency was “inactive”.
In the case of CC(Cc1ccc(O)c(O)c1)(NN)C(=O)O (stereo unspecified), the Potency is reported as “inactive”.
In the case of C=C(C)[C@@H]1CC[C@]2(C)CC[C@]3(C)[C@H](CC[C@@H]4[C@@]5(C)CC[C@H](O)C(C)(C)[C@H]5CC[C@]43C)[C@@H]12, the Potency is reported as “inactive”.
In the case of Cc1ccc(S(=O)(=O)Nc2nc3ccccc3nc2Nc2ccc3nsnc3c2)cc1, the Potency is reported as “inactive”.
With Cc1ccc2c(=O)c3cccc(CC(=O)O)c3oc2c1C the Potency was “inactive”.
With COc1c(C)cnc(Cn2cnc3c(Cl)nc(N)nc32)c1C the Potency was 0.525 µM (active).
With C/C=C/C(=O)N(CC)c1ccccc1C the Potency was “inactive”.
For COC(=O)C1=C(C)NC(C)=C(C(=O)OCCN2CCN(C(c3ccccc3)c3ccccc3)CC2)C1c1cccc([N+](=O)[O-])c1 (stereo unspecified), the Potency was 26.3 µM (active).
